Test results: PubChem BioAssay (EPA / NIEHS)
Several values for one entry are separate records, joined by “and”; a condition that tells them apart may be missing. Identical values can stand only once. Activity calls are given as the source filed them. How the source made its calls: active means hit-call score of the fitted dose curve at least 0.9, where 1 is the maximum; inactive means score below 0.9.

How the values were obtained:
[1] = ATG_CRE_CIS: Attagene CIS-FACTORIAL HepG2 Assay for human cAMP Responsive Element (CRE) binding protein 3 (AID 2282926); conditions: HepG2 CRE cis-reporter, Attagene multiplexed mRNA; actives raise or lower the signal
How it was run: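 Liver-derived HepG2, transfected with a CRE-containing reporter panel, exposed 24 h; transcript levels sized and quantified by capillary electrophoresis of labelled amplicons; signal changes either way referenced to vehicle.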

[2] = molecular target: CCAAT/enhancer-binding protein beta (Homo sapiens) (UniProt P17676); assay: ATG_C_EBP_CIS: Attagene CIS-FACTORIAL HepG2 Assay for human CCAAT/Enhancer Binding Protein (C/EBP) beta (AID 2282927); conditions: HepG2 Attagene cis-factorial transcription factor reporter; actives raise or lower the signal
How it was run: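 Changes in reporter mRNA, rather than exogenous chimeric receptor activity, reflect native C/EBP signalling in transfected HepG2 cells dosed for 24 h; transcripts are detected by RT-PCR and capillary electrophoresis.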

[3] = ATG_CMV_CIS: Attagene CIS-FACTORIAL HepG2 Assay for human CMV (Internal Marker) (AID 2282928); conditions: HepG2 CMV promoter reporter, transcription factor profiling; actives raise or lower the signal;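 further: endpoint acts as a background internal control marker rather than a target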
How it was run: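 Readout: fluorescent reporter cDNA fragments separated by capillary electrophoresis after RT-PCR and HpaI cut. Cells: HepG2 carrying transfected cis-promoter reporter constructs, dosed 24 h. Endpoint serves as background internal-marker control, fit bidirectionally versus DMSO.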

[4] = ATG_DR4_LXR_CIS: Attagene CIS-FACTORIAL HepG2 Assay for human Liver X Receptor (LXR), DR4 submotif (AID 2282929); conditions: HepG2 Attagene DR4 cis-reporter, mRNA transcription; actives raise or lower the signal
How it was run: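 After transient transfection with multiplexed cis-promoter reporter units, HepG2 cells received test chemicals for 24 h. Reporter mRNA induction, detected by fluorescence after RT-PCR and capillary electrophoresis, was scored relative to DMSO.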

[5] = molecular target: Aryl hydrocarbon receptor (Homo sapiens) (UniProt P35869); assay: ATG_Ahr_CIS: Attagene CIS-FACTORIAL HepG2 Assay for human Aryl Hydrocarbon Receptor (Ahr) (AID 2282930); conditions: HepG2 AhR cis-factorial reporter transcription; actives raise or lower the signal
How it was run: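 HepG2, transient MRTU (cis) transfection, 24 h exposure. RNA → cDNA → PCR → 6-FAM primer extension → HpaI 2 h 37 C → CE. Fit: bidirectional, DMSO baseline.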

[6] = ATG_AP_1_CIS: Attagene CIS-FACTORIAL HepG2 Assay for human Activator Protein 1 (AP-1) (AID 2282931); conditions: HepG2 Attagene cis-factorial AP-1 reporter mRNA; actives raise or lower the signal
How it was run: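 After 24 h incubation with test chemical, RNA from transfected HepG2 cells was reverse-transcribed, amplified, fluorescently labelled and digested before capillary electrophoresis. Reporters were driven by cis-regulatory promoters; activity fitted bidirectionally versus DMSO.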

[7] = ATG_AP_2_CIS: Attagene CIS-FACTORIAL HepG2 Assay for human Activator Protein 2 (AP-2) (AID 2282932); conditions: HepG2 AP-2 cis-reporter, Attagene transcription factor profiling; actives raise or lower the signal
How it was run: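 Endogenous transcription factor activity is reported through transfected multiplex reporter constructs in HepG2, after 24 h of compound exposure. Transcripts were quantified by RT-PCR and capillary electrophoresis of fluorescent fragments. Bidirectional fit against DMSO.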

[8] = ATG_BRE_CIS: Attagene CIS-FACTORIAL HepG2 Assay for human Bone Morphogenetic Protein (BMP) Response Element (BRE) (AID 2282933); conditions: HepG2 BMP response element reporter, Attagene transcription factor profiling; actives raise or lower the signal
How it was run: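 HepG2 cells transiently transfected with CIS reporter units (endogenous TF activity, BMP response element), dosed 24 h. Reporter mRNA quantified by RT-PCR, fluorescent labelling and capillary electrophoresis; bidirectional fit vs DMSO baseline.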

[9] = molecular target: Retinoic acid receptor alpha (Homo sapiens) (UniProt P10276); assay: ATG_DR5_RAR_CIS: Attagene CIS-FACTORIAL HepG2 Assay for human Retinoic Acid Receptor Alpha (RARE), DR5 submotif (AID 2282934); conditions: HepG2 Attagene cis-factorial RARE DR5 reporter, mRNA; actives raise or lower the signal;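 on AC50: reporter responds to endogenous RAR alpha beta and gamma in HepG2 not RARA alone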
How it was run: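 HepG2, transient cis-reporter transfection, 24 h exposure. mRNA readout: RT-PCR, FAM label, HpaI cut, capillary electrophoresis. DMSO baseline, gain/loss fitting.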

[10] = molecular target: Transcription factor E2F1 (Homo sapiens) (UniProt Q01094); assay: ATG_E2F_CIS: Attagene CIS-FACTORIAL HepG2 Assay for human E2F Transcription Factor 1 (AID 2282935); conditions: HepG2 Attagene cis-reporter, E2F reporter RNA transcripts; actives raise or lower the signal
How it was run: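 Gain or loss of reporter transcript, fitted against DMSO, reflects E2F1-driven transcription. Transiently transfected HepG2 dosed 24 h before RNA isolation. Quantified by fluorescent RT-PCR products separated by capillary electrophoresis.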

[11] = ATG_E_Box_CIS: Attagene CIS-FACTORIAL HepG2 Assay for human Enhancer Box (E-box) (AID 2282936); conditions: HepG2 E-box cis-reporter transcription, actives raise or lower the signal
How it was run: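 E-box-driven reporter transcripts measured in transiently transfected HepG2 after 24 h exposure: RNA reverse-transcribed, PCR-amplified, fluorescently labelled, digested and resolved by capillary electrophoresis. Gain or loss relative to DMSO.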

[12] = ATG_M_61_CIS: Attagene CIS-FACTORIAL HepG2 Assay for M61 Transcription Factor (Internal Marker) (AID 2282937); conditions: HepG2 Attagene CIS-FACTORIAL M61 internal marker reporter; actives raise or lower the signal
How it was run: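 Using transiently transfected HepG2 liver cells, reporter transcript levels were assessed 24 h post-dosing by RT-PCR and capillary electrophoresis. Changes in either direction were fitted relative to DMSO controls.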

[13] = ATG_M_19_CIS: Attagene CIS-FACTORIAL HepG2 Assay for M19 Transcription Factor (Internal Marker) (AID 2282939); conditions: HepG2 Attagene CIS-FACTORIAL M19 internal marker reporter; actives raise or lower the signal
How it was run: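 HepG2 cells transiently transfected with cis-regulated multiplexed reporter units, dosed 24 h. Reporter mRNA quantified by RT-PCR and capillary electrophoresis; internal background marker fitted bidirectionally versus DMSO.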

[14] = ATG_ERE_CIS: Attagene CIS-FACTORIAL HepG2 Assay for Estrogen Response Element (ERE) (AID 2282940); conditions: HepG2 ERE cis-reporter, Attagene RNA transcript; actives raise or lower the signal
How it was run: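 HepG2 cells transiently transfected with multiplexed cis-element reporter units, measuring endogenous transcription factor activity; ERE reporter mRNA quantified after 24 h exposure by RT-PCR, fluorescent labelling, HpaI digestion and capillary electrophoresis. Bidirectional change versus DMSO.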

[15] = ATG_Ets_CIS: Attagene CIS-FACTORIAL HepG2 Assay for human Erythroblast Transformation Specific (ETS) (AID 2282941); conditions: HepG2 ETS cis-reporter transcription, actives raise or lower the signal
How it was run: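 RT-PCR/capillary electrophoresis fluorescence read-out of reporter mRNA; HepG2 transient multi-reporter transfection; 24 h compound exposure; gain or loss of signal fitted bidirectionally relative to DMSO.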

[16] = molecular target: Hepatocyte nuclear factor 3-beta (Homo sapiens) (UniProt Q9Y261); assay: ATG_FoxA2_CIS: Attagene CIS-FACTORIAL HepG2 Assay for human Forkhead box A2 (FOXA2) (AID 2282942); conditions: HepG2 cis-reporter transcription factor activity, 24 h; actives raise or lower the signal
How it was run: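 Fluorescence signal of reporter cDNA fragments, separated by capillary electrophoresis, reflects endogenous transcription factor activity in transfected HepG2 after 24 h. Both increases and decreases fitted against DMSO.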

[17] = ATG_GATA_CIS: Attagene CIS-FACTORIAL HepG2 Assay for human GATA Binding Protein (AID 2282944); conditions: HepG2 GATA cis-element reporter, Attagene multiplex mRNA; actives raise or lower the signal
How it was run: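 HepG2 cells transiently transfected with multiplexed cis-element reporter units measure endogenous GATA activity; after 24 h compound exposure, reporter mRNA quantified by RT-PCR and capillary electrophoresis. Changes fitted in both directions vs DMSO.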

[18] = ATG_EGR_CIS: Attagene CIS-FACTORIAL HepG2 Assay for human Early Growth Response 1 (EGR1) (AID 2282938); conditions: HepG2 Attagene CIS-FACTORIAL EGR reporter mRNA; actives raise or lower the signal
How it was run: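 Fluorescent capillary-electrophoresis signal of reporter cDNA fragments serves as read-out. HepG2 cells bear transiently transfected cis-promoter reporter units and are exposed 24 h; gain- or loss-of-signal is fitted against DMSO.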

[19] = ATG_FoxO_CIS: Attagene CIS-FACTORIAL HepG2 Assay for human Forkhead box O (FoxO) (AID 2282943); conditions: HepG2 Attagene cis-reporter, FoxO element, mRNA; actives raise or lower the signal
How it was run: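 Human hepatoma HepG2 cells carry transiently introduced reporter transcription units controlled by cis promoter elements. Chemical treatment lasted 24 h, and mRNA signal was compared with DMSO.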

Measured: AC50

Chain of Hepatocyte nuclear factor 3-beta (Homo sapiens) (Q9Y261 whole entry, looked up, the tested form may be a part): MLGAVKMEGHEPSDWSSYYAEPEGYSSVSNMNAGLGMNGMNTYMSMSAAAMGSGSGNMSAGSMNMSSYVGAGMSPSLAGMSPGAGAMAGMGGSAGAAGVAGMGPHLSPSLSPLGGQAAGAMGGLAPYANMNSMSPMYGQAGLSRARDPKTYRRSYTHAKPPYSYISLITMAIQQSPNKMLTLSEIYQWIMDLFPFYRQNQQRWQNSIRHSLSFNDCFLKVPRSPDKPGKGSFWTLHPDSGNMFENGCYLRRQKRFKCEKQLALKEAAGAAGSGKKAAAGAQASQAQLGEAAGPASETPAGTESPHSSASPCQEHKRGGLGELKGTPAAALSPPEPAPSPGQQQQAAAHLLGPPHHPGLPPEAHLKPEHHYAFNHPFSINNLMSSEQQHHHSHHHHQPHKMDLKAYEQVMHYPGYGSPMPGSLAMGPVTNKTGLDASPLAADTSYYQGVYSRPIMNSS
Chain of CCAAT/enhancer-binding protein beta (Homo sapiens) (P17676 whole entry, looked up): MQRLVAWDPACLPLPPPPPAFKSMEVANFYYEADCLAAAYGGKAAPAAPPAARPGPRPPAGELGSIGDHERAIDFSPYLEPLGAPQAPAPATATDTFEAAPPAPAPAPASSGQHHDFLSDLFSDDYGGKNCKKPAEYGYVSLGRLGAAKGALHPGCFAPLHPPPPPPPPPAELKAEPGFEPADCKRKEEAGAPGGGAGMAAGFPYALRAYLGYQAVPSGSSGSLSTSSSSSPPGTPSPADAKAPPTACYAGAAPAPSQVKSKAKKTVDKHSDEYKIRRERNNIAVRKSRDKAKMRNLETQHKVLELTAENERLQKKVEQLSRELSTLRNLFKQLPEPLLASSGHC
Chain of Retinoic acid receptor alpha (Homo sapiens) (P10276 whole entry, looked up): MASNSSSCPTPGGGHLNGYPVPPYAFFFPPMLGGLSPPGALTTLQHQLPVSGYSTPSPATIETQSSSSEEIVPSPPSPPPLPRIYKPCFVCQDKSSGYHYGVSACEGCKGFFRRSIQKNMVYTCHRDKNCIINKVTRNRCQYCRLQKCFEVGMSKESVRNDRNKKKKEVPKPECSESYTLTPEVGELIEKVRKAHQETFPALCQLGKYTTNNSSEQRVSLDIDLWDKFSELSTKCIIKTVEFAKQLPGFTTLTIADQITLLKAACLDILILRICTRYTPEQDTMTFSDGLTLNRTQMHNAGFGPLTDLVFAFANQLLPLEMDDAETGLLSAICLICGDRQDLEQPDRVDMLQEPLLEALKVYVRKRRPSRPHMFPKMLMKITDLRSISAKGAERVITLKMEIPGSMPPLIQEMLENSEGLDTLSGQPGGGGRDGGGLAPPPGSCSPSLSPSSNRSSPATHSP
Chain of Aryl hydrocarbon receptor (Homo sapiens) (P35869 whole entry, looked up): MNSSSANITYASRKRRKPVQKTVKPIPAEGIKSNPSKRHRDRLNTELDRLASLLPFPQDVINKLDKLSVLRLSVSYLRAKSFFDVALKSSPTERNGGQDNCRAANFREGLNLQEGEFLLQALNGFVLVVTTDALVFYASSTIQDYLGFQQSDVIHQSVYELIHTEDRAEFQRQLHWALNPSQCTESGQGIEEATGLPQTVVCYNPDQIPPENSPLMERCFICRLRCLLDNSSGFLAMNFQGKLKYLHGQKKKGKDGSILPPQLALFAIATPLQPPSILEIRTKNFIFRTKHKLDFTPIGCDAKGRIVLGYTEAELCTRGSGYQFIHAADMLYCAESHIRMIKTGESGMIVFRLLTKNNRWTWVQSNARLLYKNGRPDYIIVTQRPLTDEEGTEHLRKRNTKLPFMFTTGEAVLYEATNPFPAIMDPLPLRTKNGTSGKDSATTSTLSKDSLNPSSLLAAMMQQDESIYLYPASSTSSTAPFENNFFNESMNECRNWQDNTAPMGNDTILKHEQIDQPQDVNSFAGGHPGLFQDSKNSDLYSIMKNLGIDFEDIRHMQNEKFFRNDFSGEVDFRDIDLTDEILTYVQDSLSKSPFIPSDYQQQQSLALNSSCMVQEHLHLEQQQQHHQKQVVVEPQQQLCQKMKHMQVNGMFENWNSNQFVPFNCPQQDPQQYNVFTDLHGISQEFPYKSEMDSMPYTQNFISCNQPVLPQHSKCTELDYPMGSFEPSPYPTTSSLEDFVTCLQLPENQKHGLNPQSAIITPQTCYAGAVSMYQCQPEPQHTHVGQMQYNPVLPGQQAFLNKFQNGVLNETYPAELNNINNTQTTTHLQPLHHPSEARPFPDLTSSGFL
Chain of Transcription factor E2F1 (Homo sapiens) (Q01094 whole entry, looked up): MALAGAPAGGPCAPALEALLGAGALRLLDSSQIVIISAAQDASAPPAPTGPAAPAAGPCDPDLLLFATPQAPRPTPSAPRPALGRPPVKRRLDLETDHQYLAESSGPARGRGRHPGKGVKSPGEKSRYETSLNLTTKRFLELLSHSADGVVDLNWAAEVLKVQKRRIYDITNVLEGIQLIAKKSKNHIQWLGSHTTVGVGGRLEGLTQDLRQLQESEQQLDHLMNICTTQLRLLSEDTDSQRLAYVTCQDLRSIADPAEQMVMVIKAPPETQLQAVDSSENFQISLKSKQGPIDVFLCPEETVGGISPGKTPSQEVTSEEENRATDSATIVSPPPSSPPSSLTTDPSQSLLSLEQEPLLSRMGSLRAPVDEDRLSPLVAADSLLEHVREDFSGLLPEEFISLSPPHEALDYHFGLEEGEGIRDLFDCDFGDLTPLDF

Cc1cccc(O)c1C
inactive: [1] | [2] | [3] | [4] | [5] | [6] | [7] | [8] | [9] | [10] | [11] | [12] | [13] | [15] | [16] | [17]
active: [14] 59.3 µM and 59.6 µM

CC(C)c1nnc2ccc(-c3ocnc3-c3cc(F)ccc3F)cn12
inactive: [1] | [2] | [3] | [4] | [5] | [6] | [7] | [8] | [9] | [10] | [11] | [12] | [18] | [13] | [14] | [15] | [16] | [17]

COc1cc(C(C)C)c2c(c1)S(=O)(=O)N(COc1cc(=O)n3cccc(OCCN4CCCCC4)c3n1)C2=O
inactive: [5] | [7] | [8] | [10] | [11] | [13] | [14] | [16] | [19]
active: [1] 3.96 µM | [2] 3.74 µM | [3] 2.2 µM | [4] 0.643 µM | [6] 2.24 µM | [9] 0.812 µM | [12] 12.3 µM | [15] 2.02 µM | [17] 14.1 µM

CC(C)CC(C)O (stereo not given)
inactive: [1] | [2] | [3] | [4] | [5] | [6] | [7] | [8] | [9] | [10] | [11] | [12] | [13] | [14] | [15] | [16] | [17]

OCCC(F)(F)C(F)(F)C(F)(F)C(F)(F)F
inactive: [1] | [2] | [3] | [4] | [5] | [6] | [7] | [8] | [9] | [10] | [11] | [12] | [18] | [13] | [14] | [15] | [16] | [19] | [17]

FC(F)=C(F)C(F)(F)C(F)(F)C(F)(F)C(F)(F)C(F)(F)C(F)(F)F
inactive: [1] | [2] | [3] | [4] | [5] | [6] | [7] | [8] | [9] | [10] | [11] | [12] | [18] | [13] | [14] | [15] | [16] | [17]

CCCOc1ccc(S(=O)(=O)N2CCN(CC)CC2)cc1-c1nc2c(CC)n(Cc3ccccn3)nc2c(=O)[nH]1
active: [4] 150 µM | [18] 22.2 µM
inactive: [1] | [2] | [3] | [5] | [6] | [7] | [8] | [9] | [10] | [11] | [12] | [13] | [14] | [15] | [19] | [17]
